The list is not random: actives were taken first. Their share in the collection is about 2.2%.
Abeta rescue: compounds reversing amyloid beta toxicity in yeast | AID 1347071 | yeast expressing A-beta42, growth rescue, OD600, 48 h; response scale: 0% DMSO, 100% iron-clioquinol control | 410,000 compounds, 0.063% hits | Potency, µM (top dose mostly 46.1 µM), usual class: activators; also: nearly all actives have a fitted effect of over 55% in size
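Yeast A-beta toxicity model in growth medium with pinned compounds, 48 h at 30 C; growth read as absorbance at 600 nm. Normalized to FeCl3/clioquinol equimolar mix (positive) and DMSO (negative).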
TDP-43 yeast inh: rescues yeast growth from TDP-43 toxicity. TDP-43 expressing yeast growth rescue, BacTiter-Glo, 24 h. Potency, µM (titrated, usually from 46.1 µM), without a hit: at the highest dose growth rescue (activation), actives largely listed as activators. AID 652104. 410,000 compounds, 1.8% hits; also: % of control where 0% means no effect; nearly all actives have a fitted effect of over 50% in size
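Yeast cells expressing TDP-43 under galactose induction are exposed to compounds for 24 hr at 30 deg C. BacTiter-Glo luminescence measures growth, so protective compounds score as activators.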
FUS suppressor: FUS proteinopathy suppression in yeast; S. cerevisiae FUS-expressing, growth rescue, OD600, 24 h; Potency, µM (series often up to 76.6 µM), hits mostly activators; 390,000 compounds, 0.24% hits; AID 1347120;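 also: plate controls were DMSO vehicle for no effect and reference control for full effect; nearly all actives have a fitted effect of over 55% in size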
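Read-out: OD at 600 nm after 24hr at 30C, reporting rescue of FUS-induced yeast toxicity. Cells at OD 0.005 in galactose (2%) minimal medium; compounds tested in a dilution series; CP55940 titration from 92uM final as control.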
Mito fusion yeast: blocks mitochondrial division or promotes mitochondrial fusion; S. cerevisiae fusion-defective mutant growth rescue, CellTiterGlo 48 h; Potency, µM (top dose mostly 46.1 µM), without a hit: top-dose growth rescue (activation), actives largely listed as activators; 320,000 compounds, 0.23% hits; AID 485298; also: % of control where 0% means no effect; nearly all actives have a fitted effect of over 45% in size
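Read-out: ATP-based luminescence (CellTiterGlo, 10 min ambient) reporting growth of fusion-defective ts yeast after 48 hours at 37C on glycerol/ethanol YPEG medium in the presence of compound.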
aSyn rescue: rescues yeast growth from alpha-synuclein toxicity; Yeast expressing alpha-synuclein, growth rescue, BacTiter-Glo, 24 h; 370,000 compounds, 0.14% hits; Potency, µM (titrated, usually from 46.1 µM), for the others: at the top dose growth rescue (activation), usual class: activators; AID 652106; also: % of control where 0% means no effect; nearly all actives have a fitted effect of over 65% in size
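Galactose-induced alpha-syn yeast (OD600=0.02, raffinose-pregrown) + pinned cpd, 24 hr, 30 deg C; growth by BacTiter-Glo luminescence. Growth restoration scores as activation.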
* = called active by the depositor; i = inactive; u = inconclusive; x = no result given; [ ] = dose if it differs, or a comment. Calls follow the shape of the dose curve; as a rule, active = well fitted curve in the direction sought with a large enough effect; inconclusive = small, poorly fitted or top-dose-only effect, or another doubt; inactive = no such curve, though single readings can be large; an effect the other way counts as inactive or inconclusive. Potency is read from the fitted curve at half-maximal effect.

SMILES	Abeta rescue	TDP-43 yeast inh	FUS suppressor	Mito fusion yeast	aSyn rescue
Cc1cc(S(=O)(=O)Nc2ccc3cn[nH]c3c2)c(C)cc1Cl	i	-8.8%	i	11.2µM*	15.1%
CCc1ccc(S(=O)(=O)c2nnn(-c3cccc(C)c3)c2N)cc1	i	22.4µM*	i	x	x
Clc1ccc(-c2nn3c(-c4cc(-c5ccccc5)n[nH]4)nnc3s2)cc1	x	x	x	x	4.6%
CC[C@]12c3[nH]c4cc(CCC(=O)N(C)C)ccc4c3CCN1C(=O)[C@@H](CC(=O)NCc1ccc(OC)c(OC)c1)C[C@@H]2C(=O)N1CCN(C(=O)c2ccco2)CC1	i	5.0%	i	x	3.1%
CCOc1cccc(C2c3c(oc4ccc(F)cc4c3=O)C(=O)N2CCOC)c1 (stereo not given)	i	0.9%	i	x	x
Cc1oc2c(C)c3oc(=O)c(CCC(=O)O)c(C)c3cc2c1-c1ccccc1	i	24.6%	i	3.55µM*	14.5%
O=C(c1ccc2c(c1)OCCO2)C1CCN(C(=O)c2ccc(F)c(F)c2)CC1	i	11.2µM*	i	5.8%	2.0%
O=c1[nH]c(=S)c2[nH]cnc2[nH]1	x	x	x	x	-3.1%
Cc1cc2cc(C)c3nnc(SCc4ccccn4)n3c2cc1C	i	0.1%	i	-5.4%	3.8%
Cc1ccccc1-c1cc(C(=O)Nc2sc(C)c(C)c2C(N)=O)c2ccccc2n1	i	22.4µM*	i	17.4%	-18.2%
Cc1ccc2nc(NNC(=O)c3ccc(S(=O)(=O)N4CCc5ccccc5C4)cc3)sc2c1	i	8.91µM*	u	-0.6%	u
COc1ccc(-c2csc(Nc3ccc(C)cn3)n2)cc1	i	12.6µM*	i	4.2%	-31.9%
O=C(COc1ccccc1Cl)N1CCc2ccccc2C1	i	12.6µM*	i	11.2%	-4.5%
COc1cccc(NC(=O)c2csc3c2CCCC3)c1	i	17.8µM*	i	-0.6%	-6.6%
Cc1cc(C)cc(C(=O)NCCc2sc(-c3ccc(F)cc3)nc2C)c1	i	11.8%	i	x	x
CCOc1ccc(C(=O)NCCc2sc(-c3ccc(OC)c(OC)c3)nc2C)cc1	i	15.8µM*	i	x	-15.4%
CCOC(=O)c1ccc(NC(=S)NC(=O)C2CCCC2)cc1	u	-0.4%	i	-8.7%	3.7%
CCn1cc(C(=O)NCc2ccco2)c(=O)c2cc(S(=O)(=O)N3CCCCCC3)ccc21	i	-9.1%	u	13.1%	-14.4%
O=C1C(=O)c2ccc(-c3ccccc3)cc2-c2ccccc21	i	3.55µM*	i	-21.4%	-36.2%
COc1ccccc1NC(=O)COC(=O)/C=C/c1cccs1	i	14.1µM*	x	x	5.7%
CCCCCCSc1cc(-c2nc3cnccn3c2NCCCC)ccc1OC	i	0.0%	u	x	-64.2%
CCOc1ccc(C(=O)NC(=S)N(Cc2ccccc2)Cc2ccccc2)cc1	i	-5.2%	i	0.1%	-4.7%
C/C(C=NNC(=O)c1cc(-c2ccc(Cl)cc2)n[nH]1)=C\c1ccccc1	x	x	i	x	x
COc1cc2ccccc2cc1C(=O)N1CCN(c2ccccc2O)CC1	i	12.6µM*	u	7.5%	0.5%
COc1cc2c(cc1OC)CN(c1nc(-c3cccnc3)nc3ccccc13)CC2	i	14.1µM*	i	-5.3%	2.6%
SMILES	Abeta rescue	TDP-43 yeast inh	FUS suppressor	Mito fusion yeast	aSyn rescue
COc1ccc(S(=O)(=O)N(C)Cc2cccs2)cc1Br	i	15.8µM*	i	9.2%	12.5%
CC(C)Oc1ccc(C(=O)O)cc1	i	12.6µM*	i	-4.3%	1.2%
O=C(COc1ccc2oc3c(c2c1)CCCC3)Nc1ccc(Cl)cc1	i	7.0%	i	x	-1.4%
Clc1ccc(OCc2nnnn2-c2ccccc2)cc1	i	12.6µM*	x	4.5%	3.9%
O=C(O)CC1(CC(=O)Nc2ccc3c(c2)OCCCO3)CCCCC1	i	0.4%	i	0.8%	-4.0%
O=C(c1ccccc1Br)N1CCc2c([nH]c3ccccc23)C1	i	17.8µM*	i	21.1%	u
COc1ccc(C(=S)N2CCN(c3ccccc3Cl)CC2)cc1OC	i	11.2µM*	i	18.5%	4.7%
Cc1cc(NC(=O)c2ccc(C#N)cc2)n(-c2ccccn2)n1	u	-10.7%	i	-3.7%	-12.1%
O=C(NCc1ccccc1Br)c1cnc2sc(N3CCCCCC3)nn2c1=O	i	14.2%	i	x	x
CCOC(=O)C1CCN(C2=NC(=O)/C(=C/c3ccc(Cl)cc3)S2)CC1	i	20µM*	i	-6.3%	5.7%
Cn1cnc([N+](=O)[O-])c1NC(C)(C)C	i	1.7%	i	-1.7%	-3.5%
CCn1ncc(/C=N\NC(=O)c2ccc3c(c2)c(C)c(C)n3Cc2ccccc2)c1C	i	3.9%	u	-3.0%	8.6%
C[C@H]1[C@@H](NC(=O)C2CCC2)CC[C@@]23CCCN2C(=O)CCC[C@@H]13	x	x	i	x	x
CC(C)CC(=O)O/N=C1\C(=O)N(c2ccccc2)c2ccccc21	i	-13.7%	i	2.1%	1.4%
CC(C)(C)C(=O)Nc1ccc2nc(SCC(=O)N3CCCC3)sc2c1	i	4.9%	i	x	x
Cn1ncc(Cl)c1C(=O)N1CCN(c2cccc(Cl)c2)CC1	i	14.1µM*	i	4.0%	17.7%
COC[C@@H]1CCCN1c1cccc2c1S(=O)(=O)N(C1CC1)CCCO2	x	x	i	x	x
Cc1cccc(N=C2NN=C(c3c(C)[nH]c4ccccc34)CS2)c1	i	1.9%	11.2µM*	1.2%	-3.2%
COc1ccc(OC)c(NC(=O)N2CCN(S(=O)(=O)c3ccc4c(ccn4C)c3)CC2)c1	i	18.5%	u	x	u
CCC[C@H]1[C@@H](OC(=O)NCc2ccccc2)CC[C@@]23CCCN2C(=O)CCC[C@@H]13	x	x	i	x	x
COc1cc(CNc2ncnc3c2ncn3[C@H]2CN(Cc3cccc(C(F)(F)F)c3)C[C@@H](CO)O2)cc(OC)c1OC	i	7.1%	u	x	14.9%
CC(=O)C1=CCC(c2ccc(Cl)cc2)N(S(=O)(=O)c2ccccc2)C1 (stereo not given)	i	14.1µM*	i	x	u
COc1ccc(/C(O)=C/C(=O)C(=O)NNC(=O)C(O)(c2ccccc2)c2ccccc2)cc1	i	2.0%	28.2µM*	-0.7%	7.5%
Cc1ccc(C2=NN(C(=O)CCl)C(c3cccs3)C2)o1 (stereo not given)	i	20µM*	i	1.7%	0.6%
CC(C)c1ccc(Nc2nc(NCc3ccco3)nc(N3CCOCC3)n2)cc1	i	15.8µM*	i	-2.7%	-19.5%
CCc1cc2ccc(C)cc2nc1SCC(=O)N1CCN(C(=O)c2ccco2)CC1	i	14.1µM*	x	13.5%	3.8%
Cc1c(Cl)cccc1NC(=S)NCCc1ccc(C(F)(F)F)cc1	u	14.1µM*	i	-3.3%	-1.2%
O=C1NC(=O)c2cc(NC(=O)C3CCCO3)ccc21 (stereo not given)	i	21.6%	i	1.1%	0.7%
